# Measured values from PubChem BioAssay.
# The source made the active and inactive calls.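 The calls were made as follows: active = RAM network inhibition above 8.4% in each of two replicates, 3 SD over the compound average; inconclusive = above 8.4% inhibition in only one replicate; inactive = 8.4% inhibition or less in each replicate.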
# Test: RAM signaling pathway blockade in yeast – S. cerevisiae, Pdr1DBD-CYC8 efflux-inhibited sensitized strain, primary screen (AID 1298);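 also: 0% = DMSO untreated cells without growth and 100% = 10 µM 1-NA-PP1 full growth; higher means more yeast growth rescued from 5-FOA killing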
# Settings: S. cerevisiae cbk1-as DSE1-URA3 strain, 5-FOA growth OD615, 2 d; at 50 µM; stronger effect = higher value
row,Structure (SMILES),RAM network inhibition
1,Cc1csc2nc(CNS(=O)(=O)c3ccc4c(c3)OCCO4)cn12,2.03% (inactive)
2,CCN(C(=O)CSc1nnnn1-c1cc(C)ccc1OC)C1CCS(=O)(=O)C1 (configuration not stated),-1.67% (inactive)
3,O=C1C2CCCN2C(c2ccc(F)cc2)N1c1cccc(Cl)c1 (configuration not stated),2.38% (inactive)
4,O=C(Nc1ccc2nc(-c3cccnc3)[nH]c2c1)c1ccco1,4.67% (inactive)
5,CCOC(=O)Cc1csc(NC(=O)CN2C(=O)c3ccccc3S2(=O)=O)n1,5.65% (inactive)
6,Brc1cccc(-c2nc(-c3ccncc3)no2)c1,3.3% (inactive)
7,COc1ccc(N(CC(=O)NC2CCCCC2)S(=O)(=O)c2cccnc2)cc1,2.86% (inactive)
